# Test results reported in PubChem BioAssay (NCATS).
# Records with an inconclusive call do not appear. Entries that show only a call come without a potency. Activity calls are given as the source filed them. Unless noted, calls follow the shape of the full dose curve.
# Molecular target: Alpha-galactosidase (Coffea arabica) (UniProt Q42656)
# Test: Counterscreen for Glucocerebrosidase Inhibitors: qHTS Assay for Coffee Bean alpha-Galactosidase at pH 5.9 (AID 998; active = well fitted curve in the direction sought with a large enough effect; inactive = no such curve, though single readings can be large or run the other way)
# Settings: coffee bean alpha-galactosidase enzyme assay; series mostly up to 76.9 µM
# Outline: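 Compounds were titrated from 0.7 nM to 77 uM against green coffee bean alpha-galactosidase (2 nM) using 80 uM fluorogenic 4-methylumbelliferyl substrate. After 20 min at room temperature, reactions were stopped at pH 10 and read by fluorescence.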
# Alpha-galactosidase (Coffea arabica), sequence (Q42656 whole entry, looked up): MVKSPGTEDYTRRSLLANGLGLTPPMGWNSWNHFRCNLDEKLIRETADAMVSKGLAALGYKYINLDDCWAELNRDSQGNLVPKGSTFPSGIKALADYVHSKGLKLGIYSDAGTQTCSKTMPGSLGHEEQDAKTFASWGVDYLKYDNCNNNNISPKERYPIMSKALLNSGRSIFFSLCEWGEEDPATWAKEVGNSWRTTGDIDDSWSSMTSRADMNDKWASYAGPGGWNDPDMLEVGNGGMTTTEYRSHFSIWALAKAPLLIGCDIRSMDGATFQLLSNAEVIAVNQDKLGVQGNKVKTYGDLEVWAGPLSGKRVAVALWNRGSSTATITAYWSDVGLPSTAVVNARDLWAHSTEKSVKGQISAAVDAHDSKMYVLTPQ
row,Structure (SMILES),outcome
1,Oc1cc2c(cc1O)CN(C(=S)NCCc1ccc(Cl)cc1)CCC2,inactive
2,CN(C)c1nc(N)c(C(=O)N=C(N)N)nc1Cl,inactive
3,CCCCCCCCCCCCCCC[C@H](O)[C@H](N)CO,inactive
4,O=C(O)C1=CCCNC1,inactive
5,COC(=O)c1c(C)[nH]c(C)c1C(=O)c1ccccc1Cc1ccccc1,inactive
6,CN[C@H](CC(=O)O)C(=O)O,inactive
7,O=c1ccc2c(OCCCCc3ccccc3)c3ccoc3cc2o1,inactive
8,NCCSSCCN,inactive
9,O=c1onc2n1-c1cc(Br)ccc1OC2,inactive
10,Cc1ccc([N+](=O)[O-])cc1S(=O)(=O)N(C)C,inactive
11,N[C@H](C(=O)O)[C@H](O)C(=O)O,inactive
12,O=C(O)c1cc(=O)cc(C(=O)O)[nH]1,inactive
13,Nc1ccc(-c2ccc3ccccc3n2)cc1,inactive
14,O=C(O)c1cc2cc(F)ccc2[nH]1,inactive
15,CC[N+](CC)(CC)CC(=O)Nc1c(C)cccc1C,inactive
16,CCCN(CC1CC1)c1nc(C)nc(Nc2c(Cl)cc(Cl)cc2Cl)c1Cl,inactive
17,CNCCNS(=O)(=O)c1cccc2cnccc12,inactive
18,NC1(C(=O)O)CCCCC1,inactive
19,Cc1nc(N=Nc2ccc(S(=O)(=O)O)cc2S(=O)(=O)O)c(COP(=O)(O)O)c(C=O)c1O,inactive
20,C/C(=C\c1ccc(C(=O)O)cc1)c1ccc2c(c1)C(C)(C)CCC2(C)C,inactive

row,Structure (SMILES),outcome
1,COc1ccc2c(c1)c(CC(=O)O)c(C)n2Cc1ccc(Cl)cc1,inactive
2,CSC(=N)N,inactive
3,C#CCn1c(=O)c2c(ncn2C)n(C)c1=O,inactive
4,COc1cc2c(CCNC(C)=O)c[nH]c2cc1O,inactive
5,CCN(CC)CCOC(=O)c1cc(Cl)c(N)cc1OC,inactive
6,COc1ccccc1N1CCN(CCCCN2C(=O)c3ccccc3C2=O)CC1,inactive
7,O=C(O)/C(=C/c1c(C(=O)O)[nH]c2cc(Cl)cc(Cl)c12)c1ccccc1,inactive
8,Cn1c(=O)c2[nH]c(-c3ccc(S(=O)(=O)O)cc3)nc2n(C)c1=O,inactive
9,NCCNS(=O)(=O)c1cccc2c(Cl)cccc12,inactive
10,COc1cc(/C=C(\C#N)C(=O)c2ccc(O)c(O)c2)cc(I)c1O,inactive
11,COc1ccc(C(=O)NCc2cccnc2)cc1C(=O)NCc1cccnc1,inactive
12,NC1(C(=O)O)CC1,inactive
13,Cn1c(=O)c2[nH]c(C3CCCC3)nc2n(C)c1=O,inactive
14,NC(=O)C(=O)O,inactive
15,Cn1c(=O)[nH]c2ncn(C)c2c1=O,inactive
16,N#C/C(=C\c1ccc(O)c(O)c1)C(=O)c1ccc(O)c(O)c1,inactive
17,CN1CCN(c2nc3cc(C(F)(F)F)ccc3n3cccc23)CC1,inactive
18,NCCCCN,inactive
19,CC1(C)CCC=[N+]1[O-],inactive
20,C[C@H](O)C(=O)C1=Nc2c(nc(N)[nH]c2=O)NC1,inactive

# Tested on: not listed separately
# Test: Validation screen for inhibitors of Lassa infection (AID 463096)
# Settings: Lassa virus infection, cell-based; series mostly up to 46.1 µM
row,Structure (SMILES),Potency
1,Oc1cc2c(cc1O)CN(C(=S)NCCc1ccc(Cl)cc1)CCC2,inactive
2,CN(C)c1nc(N)c(C(=O)N=C(N)N)nc1Cl,inactive
3,CCCCCCCCCCCCCCC[C@H](O)[C@H](N)CO,inactive
4,O=C(O)C1=CCCNC1,inactive
5,COC(=O)c1c(C)[nH]c(C)c1C(=O)c1ccccc1Cc1ccccc1,inactive
6,CN[C@H](CC(=O)O)C(=O)O,inactive
7,O=c1ccc2c(OCCCCc3ccccc3)c3ccoc3cc2o1,inactive
8,NCCSSCCN,inactive
9,O=c1onc2n1-c1cc(Br)ccc1OC2,inactive
10,Cc1ccc([N+](=O)[O-])cc1S(=O)(=O)N(C)C,inactive
11,N[C@H](C(=O)O)[C@H](O)C(=O)O,inactive
12,O=C(O)c1cc(=O)cc(C(=O)O)[nH]1,inactive
13,Nc1ccc(-c2ccc3ccccc3n2)cc1,inactive
14,O=C(O)c1cc2cc(F)ccc2[nH]1,inactive
15,CC[N+](CC)(CC)CC(=O)Nc1c(C)cccc1C,inactive
16,CCCN(CC1CC1)c1nc(C)nc(Nc2c(Cl)cc(Cl)cc2Cl)c1Cl,inactive
17,CNCCNS(=O)(=O)c1cccc2cnccc12,inactive
18,NC1(C(=O)O)CCCCC1,inactive
19,Cc1nc(N=Nc2ccc(S(=O)(=O)O)cc2S(=O)(=O)O)c(COP(=O)(O)O)c(C=O)c1O,inactive
20,C/C(=C\c1ccc(C(=O)O)cc1)c1ccc2c(c1)C(C)(C)CCC2(C)C,inactive

row,Structure (SMILES),Potency
1,COc1ccc2c(c1)c(CC(=O)O)c(C)n2Cc1ccc(Cl)cc1,inactive
2,CSC(=N)N,inactive
3,C#CCn1c(=O)c2c(ncn2C)n(C)c1=O,inactive
4,COc1cc2c(CCNC(C)=O)c[nH]c2cc1O,inactive
5,CCN(CC)CCOC(=O)c1cc(Cl)c(N)cc1OC,inactive
6,COc1ccccc1N1CCN(CCCCN2C(=O)c3ccccc3C2=O)CC1,inactive
7,O=C(O)/C(=C/c1c(C(=O)O)[nH]c2cc(Cl)cc(Cl)c12)c1ccccc1,inactive
8,Cn1c(=O)c2[nH]c(-c3ccc(S(=O)(=O)O)cc3)nc2n(C)c1=O,inactive
9,NCCNS(=O)(=O)c1cccc2c(Cl)cccc12,inactive
10,COc1cc(/C=C(\C#N)C(=O)c2ccc(O)c(O)c2)cc(I)c1O,inactive
11,COc1ccc(C(=O)NCc2cccnc2)cc1C(=O)NCc1cccnc1,inactive
12,NC1(C(=O)O)CC1,inactive
13,Cn1c(=O)c2[nH]c(C3CCCC3)nc2n(C)c1=O,inactive
14,NC(=O)C(=O)O,inactive
15,Cn1c(=O)[nH]c2ncn(C)c2c1=O,inactive
16,N#C/C(=C\c1ccc(O)c(O)c1)C(=O)c1ccc(O)c(O)c1,inactive
17,CN1CCN(c2nc3cc(C(F)(F)F)ccc3n3cccc23)CC1,inactive
18,NCCCCN,inactive
19,CC1(C)CCC=[N+]1[O-],inactive
20,C[C@H](O)C(=O)C1=Nc2c(nc(N)[nH]c2=O)NC1,inactive
